Results reported in PubChem BioAssay (NCATS).
Values joined by “and” are separate entries in the source; they are usually repeats but may differ in a detail not shown here. Equal entries are not always repeated. Inconclusive results are not listed. Active and inactive are the calls of the source. Calls follow the shape of the dose curve; as a rule, active = well fitted curve in the direction sought with a large enough effect; inconclusive = small, poorly fitted or top-dose-only effect, or another doubt; inactive = no such curve, though single readings can be large; an effect the other way counts as inactive or inconclusive.

What was measured:
[1] = qHTS for Inhibitors of Plasmodium falciparum (DD2) proliferation (AID 504314); also: potency is read from the fitted curve at half-maximal effect;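 as to activity, negative = inhibition: parasite DNA measured by SYBR Green fluorescence after red cell lysis; plate controls were DMSO vehicle for no effect and artemisinin wells for full effect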; settings: P. falciparum Dd2 in erythrocytes, SYBR Green growth, 72 h; series mostly up to 6.11 µM
Summary of the method: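 Infected RBCs, 0.3% parasitemia, 2.5% Hct; compound 72 h, 37C/5% CO2; lyse + SYBR Green I, RT overnight, dark; read ex485/em535; normalize to DMSO and artemisinin 0.29 uM.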

[2] = qHTS for Inhibitors of Plasmodium falciparum (GB4) proliferation (AID 504315); also: nearly all actives have a fitted effect of over 50% in size; also: potency is read from the fitted curve at half-maximal effect; settings: P. falciparum GB4 in erythrocytes, SYBR Green DNA, 72 h; series mostly up to 6.7 µM
Summary of the method: (§1)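 Erythrocytes infected with P. falciparum line (0.3% parasitemia, 2.5% hematocrit final) incubated with compounds 72 h at 37 °C, 5% CO2; SYBR Green lysis buffer added, fluorescence read next day. Normalized to 0.29 uM artemisinin and DMSO.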

[3] = qHTS for Inhibitors of Plasmodium falciparum (7G8) proliferation (AID 504316); also: nearly all actives have a fitted effect of over 65% in size; also: potency is read from the fitted curve at half-maximal effect; settings: P. falciparum 7G8 in erythrocytes, SYBR Green DNA, 72 h; series mostly up to 6.7 µM
Summary of the method: as §1

[4] = qHTS for Inhibitors of Plasmodium falciparum (HB3) proliferation (AID 504318); also: nearly all actives have a fitted effect of over 60% in size; also: potency is read from the fitted curve at half-maximal effect; settings: P. falciparum HB3 in erythrocytes, SYBR Green DNA, 72 h; series mostly up to 7.21 µM
Summary of the method: as §1

[5] = qHTS for Inhibitors of Plasmodium falciparum (CP250) proliferation (AID 504320);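 also: plate controls were DMSO vehicle for no effect and 0.29 µM artemisinin control for full effect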; settings: P. falciparum CP250 in erythrocytes, SYBR Green DNA, 72 h; series mostly up to 6.7 µM
Summary of the method: as §1

O=C(C=NO)NCCCCNC(=O)C=NO
inactive: Potency [1] | Potency [2] | Potency [3] | Potency [4] | Potency [5]

COC(=O)C[C@H]1c2ccccc2C2=C(C[C@@H](C)[C@H]3C(=O)N(c4ccccc4)C(=O)[C@@H]23)N1C(=O)OC
inactive: activity, negative = inhibition [1] 2.35% [at 1.12 µM] and 0.352% [at 1.12 µM] | Potency [2] | Potency [3] | Potency [4] | Potency [5]

CCN1C(=O)NC(c2cccs2)C(C(=O)OC)=C1C (stereo unspecified)
inactive: Potency [1] | Potency [2] | Potency [3] | Potency [4]

C=C(C)CCN1C(=O)NC(c2cccc(C(F)(F)F)c2)C(C(=O)OC)=C1C (stereo unspecified)
inactive: Potency [1] | Potency [2] | Potency [3] | Potency [4] | Potency [5]

C[C@@H]1C=CCCO[C@]12C(=O)N(CC1CC1)c1cccc(Br)c12
inactive: Potency [1] | Potency [2] | Potency [3] | Potency [4] | Potency [5]

O=C(NN=C1C[C@@H](O)[C@H](O)[C@H]2[C@@H]3C(=O)N(C[C@@H]4CCCO4)C(=O)[C@@H]3CC[C@H]12)OCc1ccccc1
inactive: Potency [1] | Potency [2] | Potency [3] | Potency [4] | Potency [5]

C=CCOC(=O)N[C@H](C(C(=O)OC)=C(C)NCc1ccccc1)c1cccc(C(F)(F)F)c1
inactive: Potency [1] | Potency [2] | Potency [3] | Potency [4] | Potency [5]

COC(=O)C1=C(C(=O)OC)[C@@H]2Nc3ccccc3[C@@]23C[C@@H](C(=O)OC)N(C(=O)N2CCNC2=O)C3=N1
inactive: Potency [1] | Potency [2]

CC(C)CON=C1C[C@@H](O)[C@@H](O)[C@@H]2[C@H]3C(=O)N([C@@H](C)c4ccccc4)C(=O)[C@@H]3CC[C@H]12
inactive: Potency [1] | Potency [2] | Potency [3]

O=C1OC2(CCCCC2)CC2=C1[C@H]1O[C@](CCCCN3C(=O)c4ccccc4C3=O)(Cc3ccccc31)O2
active: Potency [1] 1.5 µM | Potency [2] 1.69 µM | Potency [3] 1.69 µM | Potency [4] 1.9 µM

CC1(OC(=O)CCc2ccccc2)C(=O)C=C2C=C(c3ccsc3)OC=C2C1=O (stereo unspecified)
inactive: Potency [1] | Potency [2] | Potency [3] | Potency [4] | Potency [5]

COC(=O)N[C@@H](c1cccc(F)c1)C(C(C)=O)C(=O)OC (stereo partly specified)
inactive: Potency [1] | Potency [2] | Potency [3] | Potency [4]

COC(=O)CCC(=O)OC1(C)C(=O)C=C2C=C(C3CC3)N(Cc3ccco3)C=C2C1=O (stereo unspecified)
inactive: activity, negative = inhibition [1] 0.997% [at 1.12 µM] | Potency [2] | Potency [3] | Potency [4] | Potency [5]

C[C@H]1Cc2c(COc3ccccc3)nc3c(c2CO1)CN(C(=O)NCc1ccco1)CC3
inactive: activity, negative = inhibition [1] -0.216% [at 1.12 µM] | Potency [2]

CC(=O)OC[C@H]1O[C@@H](ON=C2C[C@@H](O)[C@@H](O)[C@@H]3[C@H]4C(=O)N(Cc5ccccc5)C(=O)[C@@H]4CC[C@@H]23)[C@H](OC(C)=O)[C@@H](OC(C)=O)[C@H]1OC(C)=O
inactive: Potency [1] | Potency [2] | Potency [3] | Potency [4] | Potency [5]

COC(=O)[C@H](Cc1ccccc1)NC(=O)O[C@@H]1C(=O)c2cc(OC)ccc2O[C@H]1c1ccc(OC)c(Br)c1
inactive: Potency [1] | Potency [2] | Potency [3] | Potency [4] | Potency [5]

CCN(CCNC(=O)[C@H]1C=C(OC)C(=O)C[C@@H]2c3ccccc3C[C@]12C)C(C)=O
inactive: Potency [1] | Potency [2] | Potency [3] | Potency [4] | Potency [5]

C=CCOC(=O)N[C@H](c1ccco1)C(C(C)=O)C(C)=O
inactive: Potency [1] | Potency [2] | Potency [3] | Potency [4] | Potency [5]

CCN1C(=NCc2cc(OC)c(OC)c(OC)c2)NC(c2ccccc2)C(C(=O)OC)=C1C (stereo unspecified)
inactive: Potency [1] | Potency [2] | Potency [3] | Potency [4] | Potency [5]

COC(=O)N[C@@H](CCc1ccccc1)[C@]1(C(C)=O)CCCC1=O
inactive: Potency [1] | Potency [2] | Potency [3] | Potency [4] | Potency [5]

COc1ccc(C2=CC3=C(Br)C(=O)C(C)(OC(=O)c4ccc(Cl)nc4)C(=O)C3=CO2)cc1 (stereo unspecified)
inactive: Potency [1] | Potency [2] | Potency [3] | Potency [5]

CCN1C(=O)NC(c2cccc(F)c2)C(C(=O)OC)=C1C (stereo unspecified)
inactive: Potency [1] | Potency [2] | Potency [3] | Potency [4] | Potency [5]

COC(=O)[C@H](Cc1ccccc1)NC(=O)O[C@H]1C(=O)c2ccc(OC)cc2O[C@@H]1c1ccc2c(c1)OCO2
inactive: Potency [1] | Potency [2] | Potency [3] | Potency [4] | Potency [5]

C=C(Br)CO[C@@H]1C=C[C@@H](c2ccccc2)O[C@@H]1COC
inactive: Potency [1] | Potency [2] | Potency [4] | Potency [5]

COC(=O)NC(C=Cc1ccccc1)C(C(C)=O)C(=O)OC (stereo unspecified)
inactive: Potency [1] | Potency [2] | Potency [3] | Potency [4] | Potency [5]

COC(=O)C1=C(C(=O)OC)[C@@H]2N(Cc3ccccc3)c3ccccc3[C@@]23C[C@@H](C(=O)OC)N(C(=O)Nc2ccc(C(F)(F)F)cc2)C3=N1
inactive: Potency [1] | Potency [2] | Potency [3] | Potency [5]
